MITF act: increases MITF-driven TRPM1 promoter luciferase signal; SK-MEL-5 TRPM1-promoter luciferase, 24 h; % of positive control, neutral wells = 0; activation, % at 12.5 µM; 300,000 compounds, 0.75% hits; AID 588334;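 active = mean activation of at least 80% with every replicate also reaching 80%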;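 also: 0% = neutral control wells and 100% = parthenolide positive control wells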
Wnt act: activators of Wnt/beta-catenin signaling; Wnt/beta-catenin reporter cell assay, activator, plate reader; activation, % at 9.35 µM; 300,000 compounds, 1.2% hits; in the data active = activation above about 30%, passing the limit was not always enough;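 also: 0% = neutral control wells and 100% = positive control wells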
F508del corr: correctors of CFTR F508del function in bronchial epithelial cells; 350,000 compounds, 0.36% hits; activity (quench increase), % at 7.58 µM; CFBE cells, YFP halide quenching; stimulated with forskolin plus potentiator P3; % fluorescence drop versus neutral controls;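 active = mean added fluorescence quench of at least 8% versus neutral control, with both replicates also reaching 8%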;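 also: cells transiently co-express mutant CFTR-F508del with the halide-sensitive YFP; corrector assay measuring rescue of mutant channel to the surface after 24 h compound exposure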
GSIS activator: primary screen for activators of insulin secretion dependent on glucose, INS-1E cells, GLuc reporter luminescence. INS-1E GLuc reporter insulin secretion, 2-3 h. AID 743287. activation, % at 16.6 µM. 370,000 compounds, 0.61% hits;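 active = lowest replicate activation of at least 40%, so every replicate reaches that level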;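 also: 0% = median of neutral control wells and 100% = median of IBMX positive control wells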
HIV Env fusion: inhibitors of HIV Env-mediated cell fusion | HeLa-JRFL Env/CEM21 cell fusion, luciferase | inhibition, % at 12.3 µM | 360,000 compounds, 1.1% hits | AID 651610;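 active = mean replicate inhibition score of at least 50 and every replicate individually at or above 50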;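 also: 0% = plate neutral controls and 100% = maraviroc near 300 nM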
The depositor's hits bear a star; ! = a repeat was not active; [ ] = remark or other dose. Shown are actives, neighbours in structure and some others; about 2.7% of the full set was active somewhere.

Results for Clc1ccc(-c2ccc(C=Nc3ccc(N4CCOCC4)cc3)o2)c(Cl)c1 ?
MITF act: -11; Wnt act: 0; F508del corr: 2; GSIS activator: -7; HIV Env fusion: 4

Results for Cc1cccc(-c2cc3nc4c(c(N5CCCC(O)C5)n3n2)CCC4)c1 (stereo not drawn) ?
MITF act: 8; Wnt act: 3; GSIS activator: 86*; HIV Env fusion: -144

How did CN1C(=O)c2cc(NC(=O)c3cccs3)ccc2OC[C@@H]2O[C@@H](CC(=O)NCC3CC3)CC[C@@H]21 do in these assays?
F508del corr: 2; GSIS activator: 4; HIV Env fusion: 5[16.7 µM]

How did Cc1cccc(OCC(=O)Nc2nonc2NC(=O)COc2cccc(C)c2)c1 do in these assays?
MITF act: 11; HIV Env fusion: -57

How did Cc1ccnc(NC(=O)CNC(=O)COc2ccccc2)c1 do in these assays?
MITF act: 90*; Wnt act: 38*; F508del corr: -2; GSIS activator: 28; HIV Env fusion: -29

How did CCc1nnc(NS(=O)(=O)c2ccc(NC(=O)c3cccc(Cl)c3)cc2)s1 do in these assays?
MITF act: 109*; Wnt act: -1; F508del corr: 0; GSIS activator: 9; HIV Env fusion: 2

Results for CC(=O)Nc1ccc(S(=O)(=O)NC2=C(N3CCN(Cc4ccccc4)CC3)C(=O)c3ccccc3C2=O)cc1 ?
MITF act: -32; Wnt act: -3; F508del corr: 15*!; GSIS activator: -5; HIV Env fusion: 32

Results for CC(C)c1ccc(C2N3CC4([N+](=O)[O-])CN2CC([N+](=O)[O-])(C3)C4(C)C)cc1 (stereo not drawn) ?
MITF act: -2; Wnt act: -1; F508del corr: 0; GSIS activator: 5; HIV Env fusion: 6

Results for Cc1ccc(-n2nnnc2-c2cnn(-c3ccc(F)cc3)c2C(F)(F)F)cc1 ?
Wnt act: -8; HIV Env fusion: 96*

How did CCOC(=O)C1CCN(CCC(=O)Nc2ccc(C)c(C)c2)CC1 do in these assays?
MITF act: 10; Wnt act: 46*; F508del corr: 1; GSIS activator: -1; HIV Env fusion: 0

How did COc1ccc2c3c(n(C)c2c1)[C@@H](CO)N(C(=O)NC(C)C)CC31CN(C(=O)NC(C)C)C1 do in these assays?
F508del corr: 1; GSIS activator: 8; HIV Env fusion: -3[16.7 µM]

Results for O=C(NC1CCC1)[C@H]1[C@H](CO)[C@H]2Cn3c(ccc(-c4ccncc4)c3=O)[C@@H]1N2CC1CC1 ?
F508del corr: -1; GSIS activator: -6

How did O=C(N/N=C/c1ccc(OC(=O)c2ccccc2)cc1)c1cccc(O)c1 do in these assays?
MITF act: 16; Wnt act: 47*; F508del corr: 1; GSIS activator: -13; HIV Env fusion: -12

How did Cc1ccc(OCC(=O)Nc2c[nH]c(=O)[nH]c2=O)cc1C do in these assays?
MITF act: 11; Wnt act: -4; F508del corr: 0; GSIS activator: 8; HIV Env fusion: -47

How did Cc1cccc(N/N=C/c2ccncc2)c1 do in these assays?
MITF act: 129*; Wnt act: 13; GSIS activator: -12; HIV Env fusion: -62

What do the screens show for `COc1cccc(S(=O)(=O)N(C)C[C@@H]2OCc3cn(nn3)CCCC(=O)N([C@H](C)CO)C[C@@H]2C)c1`?
F508del corr: -1; GSIS activator: -4

What do the screens show for `CO[C@H](CN(C)S(=O)(=O)c1ccc(Cl)cc1)[C@H](C)CN([C@H](C)CO)S(=O)(=O)c1cccc(Cl)c1`?
F508del corr: 4; GSIS activator: -33; HIV Env fusion: 56*[16.7 µM]

How did CCCc1cnc(N2CCN(C(=S)NC)CC2)nc1 do in these assays?
Wnt act: 40*; F508del corr: -1; GSIS activator: 20; HIV Env fusion: -35

What do the screens show for `CC1Nc2ncnc(N3CCc4ccccc4C3)c2N(Cc2ccc(Cl)cc2)C1=O` (stereo not drawn)?
MITF act: -1; GSIS activator: 74*

Results for O=C1CN(S(=O)(=O)Cc2ccccc2)C[C@@H]2[C@@H](c3ccc(C#Cc4cccc(F)c4)cc3)[C@H](CO)N12 ?
F508del corr: 8.1*; GSIS activator: -6

Results for N#CC1=C(N)N2C(=C(C#N)C1c1ccc(Br)cc1)Nc1ccccc12 (stereo not drawn) ?
Wnt act: -28; F508del corr: 3; GSIS activator: 5; HIV Env fusion: 56*

Results for Cc1c(CCOC(=O)CC23CC4CC(CC(C4)C2)C3)sc[n+]1CC(=O)c1ccccc1 ?
MITF act: 2; Wnt act: -3; F508del corr: 0; GSIS activator: 5; HIV Env fusion: inconclusive

Results for CN(C(=O)c1ccc(NC(=O)Cc2cccc(NC(=O)C3CCCN(C(=O)CCc4ccccc4)C3)c2)cc1)C1CCCC1 (stereo not drawn) ?
MITF act: -6; Wnt act: -3; F508del corr: -1; GSIS activator: -6; HIV Env fusion: 10

How did CCCCCCCCN1C(=O)[C@H](CC(=O)NCc2ccccc2)C[C@@]2(C(=O)OCC)CCCC=C12 do in these assays?
Wnt act: -6; F508del corr: 0; GSIS activator: 31; HIV Env fusion: 20

What do the screens show for `Cc1ccc(C)c(OCCn2nnc3ccccc32)c1`?
Wnt act: 0; F508del corr: -1; GSIS activator: -22; HIV Env fusion: -17

What do the screens show for `CN(C)c1ccc(/C=N/NC(=O)CSc2ccccn2)cc1`?
Wnt act: 48*; F508del corr: 1; GSIS activator: 0; HIV Env fusion: -13

Results for Cc1c(-c2ccccc2)nc2ccccc2c1C(=O)O ?
MITF act: -13; Wnt act: 1; F508del corr: 1; GSIS activator: -9

Results for COc1ccc2c3c(n(C)c2c1)[C@H](CO)N(C(=O)Nc1ccc(F)cc1)CC31CN(Cc2cccnc2)C1 ?
F508del corr: -3; GSIS activator: -23; HIV Env fusion: -6[16.7 µM]

How did C=CCn1cnc2scc(-c3ccc(OC)cc3)c2c1=O do in these assays?
MITF act: 1; Wnt act: 0; F508del corr: -2; GSIS activator: 61*; HIV Env fusion: 16

What do the screens show for `COC(=O)C1=C(C)N(Cc2cccc(C(F)(F)F)c2)C(=NCc2ccc(OC)cc2)NC1c1cccc(F)c1` (stereo not drawn)?
Wnt act: -27; F508del corr: -4; GSIS activator: 84*; HIV Env fusion: 24

Results for CCC(=O)Nc1ccc2c(c1)OC[C@@H](C)N(CC1CCCCC1)C[C@@H](C)[C@@H](OC)CN(C)C2=O ?
F508del corr: 0; GSIS activator: 1; HIV Env fusion: -4[16.7 µM]

Bioassay records as filed in PubChem.
